Most compounds without a hit are left out; they make up all but 3.4% or so of the library.
FAK inh: blocks human focal adhesion kinase activity; biochemical FAK kinase activity assay; Q05397; inhibition, %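 (tested at 7 µM)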; 97,000 compounds, 0.84% hits; AID 727; in the data active means inhibition above about 19%
LYP inh 2: inhibitors of human LYP (PTPN22) phosphatase. AID 640. inhibition, % at 2 µM. recombinant LYP catalytic domain, DiFMUP fluorescence. 96,000 compounds, 0.21% hits. Q9Y2R2;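 active means inhibition at 2 µM at or above a set limit, the screen mean plus 3 SD, cut at about 24% in these data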
ERa SRC1 pot: enhances coactivator binding to human estrogen receptor alpha | P03372 | 86,000 compounds, 1.3% hits | coactivator binding (% of control), % at 25.6 µM | AID 639 | TR-FRET ERalpha-LBD/SRC-Cy5 coactivator binding, 2 h; 100 = basal binding, no effect; in the data active means activity above about 200%;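 further: binding measured in presence of low estradiol as agonist stimulus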
ERa SRC1 inh: ER-alpha (human) coactivator binding inhibition | P03372 | TR-FRET ER-alpha LBD / SRC-1 peptide, estradiol-bound | inhibition, % at 25.6 µM | 86,000 compounds, 1.7% hits | AID 629; in the data active means inhibition above about 50%
ERb SRC1 inh: ER-beta (human) coactivator binding inhibition. Q92731. TR-FRET ER-beta LBD / SRC1-Cy5 peptide binding; receptor agonist-loaded with 1 µM estradiol. inhibition, % at 25.6 µM. 86,000 compounds, 1.3% hits;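 active means compounds whose percent inhibition of the receptor-coactivator binding signal exceeds about 50% in the single-dose screen, limit read from the data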
Target sequence (Q92731 whole entry, looked up, the tested form may be a part): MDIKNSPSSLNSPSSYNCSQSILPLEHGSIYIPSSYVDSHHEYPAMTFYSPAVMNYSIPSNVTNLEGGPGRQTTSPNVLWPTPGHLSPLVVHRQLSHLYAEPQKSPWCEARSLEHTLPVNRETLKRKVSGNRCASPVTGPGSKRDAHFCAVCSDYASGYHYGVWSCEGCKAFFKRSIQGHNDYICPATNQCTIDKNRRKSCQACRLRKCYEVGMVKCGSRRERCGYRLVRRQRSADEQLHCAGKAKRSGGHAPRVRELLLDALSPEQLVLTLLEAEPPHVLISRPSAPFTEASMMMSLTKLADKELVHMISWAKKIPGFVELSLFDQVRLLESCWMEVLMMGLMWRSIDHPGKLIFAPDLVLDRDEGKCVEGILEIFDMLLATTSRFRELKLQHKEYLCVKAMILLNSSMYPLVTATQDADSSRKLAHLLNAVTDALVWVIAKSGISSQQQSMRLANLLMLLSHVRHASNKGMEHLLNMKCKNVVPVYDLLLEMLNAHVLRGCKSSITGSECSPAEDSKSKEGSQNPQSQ
LYP act: activators of human LYP (PTPN22) phosphatase; 96,000 compounds, 0.11% hits; activation, % at 2 µM; recombinant LYP, DiFMUP fluorescence; 0 = plate median, 100 = signal doubled; Q9Y2R2;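 active means activation at 2 µM above a set limit, the mean plus 5 SD, cut at about 37% in these data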
Numbers stand for hits; – = inactive; · = not tested or not shown; [ ] = another dose, or the depositor's remark.

SMILES	FAK inh	LYP inh 2	ERa SRC1 pot	ERa SRC1 inh	ERb SRC1 inh	LYP act
COc1ccc(-c2cc3nc4c(c(N5CCC6(CC5)OCCO6)n3n2)CCCC4)cc1	·	·	–	–	–	·
O=S(=O)(Nc1ccc(N2CCCCC2)cc1)c1cccs1	–	–	–	–	–	–
Cc1nnc(NC(=O)CSc2nc3ccccc3o2)s1	–	–	–	–	–	–
COc1ccc(-n2nnnc2SCC(=O)c2ccc3c(c2)OCCO3)c(OC)c1	–	–	–	–	–	–
COc1ccc2nc3sc(C(=O)NCc4cccs4)c(N)c3cc2c1	–	–	–	54.1[fluorescence artefact?]	–	–
COCCn1c(-c2ccc(-c3ccccc3Cl)o2)nc2c1c(=O)[nH]c(=O)n2CC(C)C	–	–	208	–	–	–
CC[N+]1(C)CCC(=C2c3ccccc3CC(=O)c3sccc32)CC1 (configuration not stated)	–	–	–	–	–	–
CN1CCN(C2=C(Cl)C(=O)C(c3cnc(N4CCCCC4)s3)=C(Cl)C2=O)CC1	–	–	–	–	72[fluorescence artefact?]	–
CC1=C(C#N)C(Nc2ccc(C)cn2)(C(F)(F)F)C(=O)N1 (configuration not stated)	–	–	228[fluorescence artefact?]	–	–	–
O=C(Nc1sc2c(c1C(=O)O)CCC2)c1ccccc1	–	–	–	79[fluorescence artefact?]	76	–
COc1ccc2nc(SCc3cnc(C)nc3N)[nH]c2c1	–	58	–	–	–	–
Nc1c(N2CCOCC2)cc(Cl)c2nonc12	–	–	–	–	–	–
COc1cccc(-c2cc3nc(-c4ccccc4)cc(N4CCC5(CC4)OCCO5)n3n2)c1	–	–	210	–	–	–
Cc1cccc(N2CCN(C(=O)CCn3c(=S)[nH]c4cc5c(cc4c3=O)OCO5)CC2C)c1 (configuration not stated)	–	–	–	–	–	–
COc1cccc(CNS(=O)(=O)/C=C/c2ccc3c(c2)OCO3)c1	–	·	·	·	·	·
CCOC(=O)c1c(C)[nH]c(C(=O)CSc2nnnn2-c2ccccc2)c1C	·	·	205[fluorescence artefact?]	58[fluorescence artefact?]	58[fluorescence artefact?]	·
CCc1ccc(CNCCSc2nnnn2C)cc1	–	–	–	–	–	–
CC(NC(=O)c1cc2c(=O)n(C)c3ccccc3c2n1C)c1ccc2c(c1)OCCO2 (configuration not stated)	–	–	276.6[fluorescence artefact?]	–	–	–
Cc1ccc(NCc2ccccc2O)cc1	–	–	–	–	–	–
Cc1cc(C(=O)O)ccc1-n1c(C)ccc1C	–	–	–	57	–	–
Clc1ccc2oc(-c3ccccc3)nc2c1	–	–	–	–	56.9[fluorescence artefact?]	–
CCN(CC)c1ccc2c(c1)oc(=O)c1c(Cl)cc(=O)oc12	–	–	309	–	–	–
O=C(CCCCCn1c(SCc2ccncc2)nc2ccccc2c1=O)NCc1ccco1	–	–	–	57[fluorescence artefact?]	–	–
O=C(C1=COCCO1)N1CCN(C(c2ccccc2)c2ccccc2)CC1	–	–	–	–	–	–
O=C(Nc1ccc2c(c1)oc1ccccc12)c1ccc2c(c1)OCO2	–	–	–	–	–	–
SMILES	FAK inh	LYP inh 2	ERa SRC1 pot	ERa SRC1 inh	ERb SRC1 inh	LYP act
CCCC(=O)Nc1sc(C)c(C)c1C(=O)Nc1cccc(C)c1	–	–	·	·	·	–
O=C(Nc1ccccc1)c1ccccc1CC[N+](=O)[O-]	–	–	·	·	·	–
O=S(=O)(N/N=C\C=C\c1ccccc1)c1ccc(Cl)cc1	–	–	·	·	·	–
Cc1ccc(C(C)C)c(OCC(O)CN2CC(C)OC(C)C2)c1 (configuration not stated)	–	–	–	–	51[fluorescence artefact?]	–
COc1ccc(/C=C/C(=O)OC(C)CN2CCOCC2)cc1 (configuration not stated)	–	–	·	·	·	–
Nc1cc(N)nc(SCC(=O)Nc2ccccc2)n1	–	–	–	–	–	–
CCC1Oc2ccc(C)cc2N(CC(=O)NCc2cccc(OC)c2)C1=O (configuration not stated)	–	–	–	–	–	–
Cn1cc(C(=O)NC2CCCCCC2)c(=O)c2cc(S(=O)(=O)N3CCCC3)ccc21	·	·	231.9[fluorescence artefact?]	65.0	–	·
COc1ccc(N2Cc3cccc(C(=O)N4CCOCC4)c3C2=O)cc1	–	–	–	–	–	–
CN1C(=O)c2cccc3c(S(=O)(=O)Nc4ccccn4)ccc1c23	–	–	–	–	–	–
O=C(NCSc1ccnc(SCNC(=O)c2ccc(F)cc2)n1)c1ccc(F)cc1	–	–	·	·	·	–
O=C(Nc1nc(-c2ccc(S(=O)(=O)N3CCCC3)cc2)cs1)c1cccs1	–	–	324[fluorescence artefact?]	–	–	–
Cc1cccc(N2CCN(C(=O)c3cc4c(=O)n(C)c5ccccc5c4n3C)CC2)c1C	–	–	311.8	–	–	–
CCOC(=O)c1c(C)oc2c1c(C(c1cccnc1)N1CCCCC1)c(O)c1ccccc12 (configuration not stated)	–	–	–	67.8	67.2	–
Cc1cc(C2N=C(N)Nc3nc4ccccc4n32)c(C)n1-c1ccccc1Cl (configuration not stated)	·	·	–	–	–	·
O=C(OCc1nnc(-c2ccccc2)o1)c1ccc(S(=O)(=O)NCc2ccco2)cc1	–	–	–	53[fluorescence artefact?]	–	–
CCn1c(NCc2cccs2)nc2ccccc21	–	–	–	67[fluorescence artefact?]	–	–
COCCCNC(=O)c1c(NC(=O)c2cccs2)sc2c1CCCC2	–	–	331[fluorescence artefact?]	–	–	–
COc1ccc(CCNS(=O)(=O)c2ccc(S(=O)(=O)N3CCCC3)cc2)cc1OC	–	–	–	–	88.2[fluorescence artefact?]	–
O=C(O)c1cccc(S(=O)(=O)Nc2ccc3oc(=O)sc3c2)c1	–	–	–	–	52[fluorescence artefact?]	–
CCOC(=O)c1nc2cc3n(c(C)c-2c1C)C(C)C(CC)=C3C (configuration not stated)	–	–	–	–	–	–
Cc1ccc(-n2c(C)cc(C3N=C(N)Nc4nc5ccccc5n43)c2C)c(C)c1 (configuration not stated)	–	–	–	53.1[fluorescence artefact?]	–	–
Cc1cc(C)c2cc3c(ccn3C3OC[C@H](O)[C@H](O)[C@H]3O)cc2n1 (some centres not stated)	–	–	–	–	52[fluorescence artefact?]	–
COC(=O)c1ccc(C(=O)OC)c(NC(=O)c2cc3ccccc3o2)c1	–	–	364[fluorescence artefact?]	–	–	–
CCOC(=O)C1Cc2ccccc2CN1 (configuration not stated)	–	–	–	–	57[fluorescence artefact?]	–
CCCc1cc(=O)oc2cc(OCC(=O)N3CCc4ccccc43)ccc12	–	–	335.0[fluorescence artefact?]	–	–	–

Assay outcomes: PubChem BioAssay, several laboratories
